# Data published in PubChem BioAssay.
# “And” between values parts separate entries of the source, which are not always exact repeats. Equal values may be shown once. Inconclusive results are not listed. More than one record can exist for a structure, and the calls need not agree. The source made the active and inactive calls. Unless noted, no stated cut-off is given here; in the data, active means inhibition above about 80%; inactive means the rest.
# Assays:
# [1] = viability loss in pontine glioma line – cell-based, SU-DIPG-XXV, MIPE5.0, CellTiter-Glo, qHTS, dose response (AID 1347065; cut-off not given, nearly all actives have AC50 up to about 26 µM;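 further: cells exposed to compound for 48 hours before ATP readout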); settings: CellTiter-Glo ATP luminescence
# [2] = JHH-DIPG-1 glioma cell viability, MIPE5.0 library, CellTiter-Glo luminescence, qHTS (AID 1347067; cut-off not given, nearly all actives have AC50 up to about 26 µM;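 further: cells exposed to compound for 48 hours before readout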); settings: JHH-DIPG-1 glioma viability, CellTiter-Glo ATP luminescence
# [3] = growth inhibition of DIPG cells – cell-based, MIPE5.0 library, qHTS (AID 1347068; cut-off not given, nearly all actives have IC50 up to about 30 µM); settings: SU-DIPG-XXV viability
# [4] = growth inhibition of DIPG cells – cell-based, MIPE4.0 library, CellTiter-Glo luminescence, qHTS (AID 1347066; cut-off not given, nearly all actives have AC50 up to about 30 µM;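 further: cells exposed to compound for 48 hours before readout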); settings: SU-DIPG-VI viability, CellTiter-Glo ATP luminescence
# [5] = viability loss with induced miR-34 in A549 – imaging, A549 dox-inducible miR-34, nuclei and caspase counts, primary screen (AID 1347080;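 active means compounds whose cell count with miR-34 switched on is under 0.7 times the count with it off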); settings: A549 miR-34 inducible, Hoechst nuclei count, 48 h
# [6] = MELAS cybrid and Rieske KO viability enhancers – cell-based, MELAS cybrids, Rieske KO mouse fibroblasts, CellTiter-Glo, primary screen (AID 1508586;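 active means mean z-score across replicates of 1.96 or higher in either the MELAS or the Rieske mutant cell line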;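 further: z relative to plate mean and SD of compound and empty wells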); settings: low glucose
# [7] = growth inhibition, single agent or in combination, cell-based, chromothripsis tumors, cisplatin or BGB combos (AID 1671449); settings: LFS_MB_P medulloblastoma cells;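 further: cells exposed for 96 hours; 0% = vehicle DMSO and 100% = killing by high DMSO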
# [8] = growth inhibition, single agent and combos, cell-based, chromothripsis tumors, cisplatin or BGB combos (AID 1671450); settings: HDN33 neuroblastoma cells, stronger effect = higher value;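 further: cells exposed to compound for four days; 0% = vehicle DMSO and 100% = cell killing by high DMSO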
# [9] = growth inhibition, single agents and combos, ICB984, cell-based, cisplatin or BGB combos, synergistic combos for chromothripsis tumors (AID 1671451; call rule not given here;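 further: cells exposed for 96 hours before readout; 0% = vehicle DMSO and 100% = killing by high DMSO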); settings: ICB984 medulloblastoma cells, drug combinations, stronger effect = higher value
# [10] = growth inhibition, single agents and combos, LFS_MB_1R, cell-based, cisplatin or BGB combos, synergistic combos for chromothripsis tumors (AID 1671452); settings: LFS_MB_1R medulloblastoma cells, stronger effect = higher value;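 further: cells exposed for 96 hours before readout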
# [11] = growth inhibition, single agents and combos, HTB85, cell-based, BGB or cisplatin IC20 combos, synergistic combos for chromothripsis tumors (AID 1671453); settings: HTB85 osteosarcoma cells, drug combinations, stronger effect = higher value;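 further: cells exposed for 96 hours before readout; 0% = vehicle DMSO and 100% = high DMSO killing control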
# [12] = growth inhibition, single agents and combos, CRL2098, cell-based, BGB or cisplatin IC20 combos, synergistic combos for chromothripsis tumors (AID 1671454); settings: CRL2098 osteosarcoma cells, drug combinations, stronger effect = higher value;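 further: cells exposed for 96 h before readout; 0% = vehicle DMSO and 100% = killing by high DMSO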
# [13] = growth inhibition, single agents and combos, HD-MB03, cell-based, BGB or cisplatin IC20 combos, synergistic combos for chromothripsis tumors (AID 1671455; in the data active means inhibition above about 83%;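 further: 0% = vehicle DMSO and 100% = high DMSO as cytotoxic control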); settings: HD-MB03 medulloblastoma cells, stronger effect = higher value
# [14] = growth inhibition, single agents and combos, UWB1.289, cell-based, BGB or cisplatin combos, synergistic combos for chromothripsis tumors (AID 1671456); settings: UWB1.289 ovarian carcinoma cells, stronger effect = higher value;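 further: cells exposed to compound for four days; 0% = vehicle DMSO and 100% = killing by high DMSO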
# [15] = growth inhibition, single agents and combos, LFS_MB_2R, cell-based, cisplatin combos, synergistic combos for chromothripsis tumors (AID 1671457); settings: LFS_MB_2R medulloblastoma cells, stronger effect = higher value;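 further: cells exposed to compound for four days before readout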
# [16] = growth inhibition, MDA-MB-436, cell-based, BGB or cisplatin combos, synergistic combos for chromothripsis tumors (AID 1671458; call rule not given here;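 further: cells exposed for 96 hours; 0% = vehicle DMSO and 100% = killing by high DMSO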); settings: MDA-MB-436 breast carcinoma growth inhibition, drug combinations, stronger effect = higher value
# [17] = UWB1.289_BRCA1 ovarian cancer growth, cell-based, BGB or cisplatin combinations (AID 1671459); settings: UWB1.289 BRCA1 ovarian carcinoma, drug combinations, stronger effect = higher value
# [18] = drug combination toxicity in non-malignant astrocytes – cell-based, BGB or cisplatin IC20 combos, cytotoxicity control for chromothriptic childhood tumor combination screen (AID 1671460); settings: Human astrocytes, viability inhibition, drug combinations, at 0.5 µM, stronger effect = higher value;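 further: cells exposed to compounds for 96 hours before viability readout; 0% = vehicle and 100% = killing control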
# [19] = BT084 cell growth, single and combined drugs, ICGC_MB145, cisplatin and BGB IC40 combos (AID 1671461); settings: BT084 medulloblastoma cells, drug combinations, stronger effect = higher value;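 further: cells exposed to drugs for 96 hours; 0% = vehicle DMSO and 100% = high DMSO full killing control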
# [20] = RCMB18 cell growth, single agent and combined, cisplatin and BGB IC40 combos (AID 1671462); settings: RCMB18 medulloblastoma cells, stronger effect = higher value;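 further: cells exposed to compound for four days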
# [21] = CRL1545 cell growth, single agent and combined, cisplatin and BGB IC20 combos (AID 1671464); settings: CRL1545 osteosarcoma cells, stronger effect = higher value;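 further: cells exposed to compound for 96 hours before readout; 0% = vehicle DMSO and 100% = high DMSO killing control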
# [22] = measured here: combination with BGB IC40, at 0.05 µM
# [23] = measured here: with BGB IC20 combination, at 0.5 µM
# [24] = measured here: with cisplatin IC20 combination, at 0.5 µM
# [25] = measured here: combination with cisplatin, at 0.5 µM
# [26] = measured here: combination with cisplatin, at 5 µM
structure (smiles),measurement,setting,value
Cc1nc(C)c(CN2CCN(C(c3ccc(F)cc3)c3ccc(F)cc3)CC2)nc1C,AC50,[1],23.5 µM (active)
same,outcome,[2],inactive
same,outcome,[3],inactive
N#CN1CCC[C@@H](n2nc(-c3ccc(Oc4ccc(F)cc4F)cc3)c(C(N)=O)c2N)C1,outcome,[2],inactive
same,outcome,[3],inactive
CCC(=O)N[C@H]1CC[C@H](C(=O)N(C)c2ccc(-c3nc4ccccc4o3)cc2)C1,outcome,[4],inactive
same,outcome,[2],inactive
CCNC(=O)Nc1ncc(-c2cc(-c3c(C)cc(OC)cc3C)nc(-c3cnccn3)n2)s1,outcome,[2],inactive
same,outcome,[3],inactive
O=c1[nH]nc2c3c(cccc13)NC(CN1Cc3ccccc3C1)=N2,outcome,[3],inactive
CNCc1ccc(-c2cc(-c3nc(-c4ccc(S(=O)(=O)C(C)C)cc4)cnc3N)on2)cc1,AC50,[1],6.61 µM (active)
same,fold change,"[5]; stronger effect = lower value, cell number ratio, induced over uninduced",1.09 (inactive)
same,fold change,[5]; measured here: relative caspase fold change +Dox/-Dox,0.389
same,cell count,"[5]; measured here: total cells with miR-34 induction, stronger effect = lower value",2400
same,cell count,[5]; measured here: total cells without miR-34 induction,2210
same,z-score,"[6]; MELAS cybrid survival, CellTiter-Glo 48 h, stronger effect = higher value",2.18 (active)
same,z-score,"[6]; Rieske KO mouse fibroblast survival, CellTiter-Glo 72 h",-0.548
same,inhibition,"[7]; at 0.5 µM, stronger effect = higher value",-32.1% (inactive) and 15.3% (inactive)
same,inhibition,"[7]; measured here: combination with BGB IC20, at 0.005 µM",12.2% and -16.2%
same,inhibition,"[7]; measured here: combination with BGB IC40, at 0.005 µM",9.32% and -55%
same,inhibition,[7]; [22],-2.44% and -42.7%
same,inhibition,"[7]; measured here: combination with cisplatin, at 0.5 µM, stronger effect = higher value",-68.5% and 16.4%
same,inhibition,"[7]; measured here: combination with cisplatin, at 5 µM, stronger effect = higher value",96.1% and -3.93%
same,inhibition,"[8]; BGB combo, at 5 µM",99.9% and 91.5%
same,inhibition,[8]; at 0.5 µM,81% (active) and 55% (inactive)
same,inhibition,"[8]; cisplatin combo, at 5 µM",99.7% and 98.8%
same,inhibition,[8]; [23],74.7% and 52.8%
same,inhibition,[8]; [24],84.9% and 61.2%
same,inhibition,"[8]; single agent, at 5 µM",99.6% and 97.3%
same,inhibition,"[9]; BGB IC20 combo, at 0.005 µM",10% and -1.43%
same,inhibition,"[9]; BGB IC40 combo, at 0.005 µM",46.6% and 13%
same,inhibition,"[9]; BGB IC40 combo, at 0.05 µM",102%
same,inhibition,[9]; at 0.5 µM,-9.05% (inactive) and -13.1% (inactive)
same,inhibition,"[9]; cisplatin combo, at 0.05 µM",102% and 103%
same,inhibition,"[9]; cisplatin combo, at 0.5 µM",-4.28% and -29.4%
same,inhibition,"[9]; cisplatin combo, at 5 µM",0.208% and -7.66%
same,inhibition,"[9]; measured here: 5 uM single agent, at 5 µM",4.2% and -17.2%
same,inhibition,[10]; at 0.5 µM,-10.6% (inactive) and -30.6% (inactive)
same,inhibition,[10]; [22],-16.3% and -24.4%
same,inhibition,[10]; [25],-6.99% and -51.5%
same,inhibition,[10]; [26],103% and 92%
same,inhibition,[11]; at 0.5 µM,67.2% (inactive) and 53.2% (inactive)
same,inhibition,"[11]; measured here: with BGB IC20, at 0.5 µM",67.9% and 66.3%
same,inhibition,"[11]; measured here: with BGB IC20, at 5 µM",99.8% and 98.3%
same,inhibition,"[11]; measured here: with cisplatin IC20, at 0.5 µM",78.5% and 60.7%
same,inhibition,"[11]; measured here: with cisplatin IC20, at 5 µM",99.8% and 88.8%
same,inhibition,"[11]; single agent, at 5 µM",99.8% and 79%
same,inhibition,[12]; at 0.5 µM,45.2% (inactive) and 30% (inactive)
same,inhibition,"[12]; measured here: combination with BGB at IC20, at 0.5 µM",27% and 27.5%
same,inhibition,"[12]; measured here: combination with cisplatin at IC20, at 0.5 µM",60.9% and 31.3%
same,inhibition,[13]; at 0.5 µM,87.3% (active) and 58.6% (inactive)
same,inhibition,"[13]; measured here: combo with BGB at IC20, at 0.5 µM",82.9% and 61.6%
same,inhibition,"[13]; measured here: combo with cisplatin at IC20, at 0.5 µM",96.2% and 87.4%
same,inhibition,[14]; at 0.5 µM,83% (active) and 72.2% (inactive)
same,inhibition,"[14]; measured here: inhibition with BGB combination, at 0.05 µM",7.96% and -9.18%
same,inhibition,"[14]; measured here: inhibition with cisplatin combination, at 0.05 µM",41.3% and 1.85%
same,inhibition,[15]; at 0.5 µM,13.8% (inactive) and -20% (inactive)
same,inhibition,[15]; [25],29.2% and -5.7%
same,inhibition,[15]; [26],104% and 53.6%
same,inhibition,[16]; at 0.5 µM,55.5% (inactive) and 36% (inactive)
same,inhibition,"[16]; measured here: BGB combination, at 0.5 µM",34.5% and 11.4%
same,inhibition,"[16]; measured here: BGB combination, at 5 µM",82.1% and 63.6%
same,inhibition,"[16]; measured here: cisplatin combination, at 0.5 µM",76.4% and 54%
same,inhibition,"[16]; measured here: cisplatin combination, at 5 µM",109% and 82.4%
same,inhibition,"[17]; BGB combination, concentration series, at 5 µM",101% and 97.7%
same,inhibition,[17]; at 0.5 µM,90.3% (active) and 82.2% (active)
same,inhibition,"[17]; cisplatin combination, concentration series, at 5 µM",84.8% and 106%
same,inhibition,[18],-32% (inactive) and -35.2% (inactive)
same,inhibition,[18]; measured here: combo with BGB IC20,-34.1% and -25.6%
same,inhibition,[18]; measured here: combo with cisplatin IC20,-44.2% and -41.4%
same,inhibition,[19]; at 0.5 µM,29.8% (inactive) and 12.8% (inactive)
same,inhibition,"[19]; cisplatin combination, at 0.5 µM",27.7% and 16.2%
same,inhibition,"[19]; cisplatin combination, at 5 µM",109% and 105%
same,inhibition,"[19]; measured here: BGB IC40 combination 0.05 uM, at 0.05 µM",-22.6% and -25.3%
same,inhibition,"[19]; single agent, at 5 µM",107% and 108%
same,inhibition,[20]; at 0.5 µM,31.8% (inactive) and 0.94% (inactive)
same,inhibition,"[20]; cisplatin combo, at 5 µM",104% and 103%
same,inhibition,"[20]; measured here: BGB IC40 combination, at 0.05 µM",11.9% and -20.4%
same,inhibition,[20]; [25],38.1% and -11.6%
same,inhibition,"[20]; single agent, at 5 µM",101%
same,inhibition,[21]; at 0.5 µM,95% (active) and 91% (active)
same,inhibition,[21]; [23],91.2% and 85.8%
same,inhibition,[21]; [24],96.8% and 93.6%
same,inhibition,"[21]; single agent, at 0.05 µM",35.3% and -10.3%
same,inhibition,"[21]; single agent, at 5 µM",99.8% and 99.5%
COCCOc1ccc(N2CCN(CCn3ncc4c3nc(N)n3nc(-c5ccco5)nc43)CC2)cc1,outcome,[2],inactive
same,outcome,[3],inactive
CC1=NN(c2ccc(C(=O)O)cc2)C(=O)/C1=C/c1ccc(-c2cc(C)c(C)cc2[N+](=O)[O-])o1,outcome,[3],inactive
CC1CCN(c2cc(N3CCN(C)CC3)ccc2NC(=O)c2cc(C#N)c[nH]2)CC1,outcome,[4],inactive
same,outcome,[3],inactive
Cc1cccc(/C=N/Nc2cc(N3CCOCC3)nc(OCCc3ccccn3)n2)c1,outcome,[2],inactive
CN(CCO)C1CCN(c2ccc(Nc3ncc4c5ccnc(F)c5n(C5CCCC5)c4n3)nc2)CC1,outcome,[3],inactive
O=C(Nc1cccc(Br)c1)c1cccc(S(=O)(=O)N2CCCCCC2)c1,outcome,[4],inactive
